{
  "source": "the supplement of paper PMC12024529",
  "data": [
    {"test_system": "HEK293 WT BDD-FVIII-Gluc", "assay": "secreted FVIII-Gluc luciferase Z-score vs DMSO control; higher = more FVIII-Gluc secretion", "settings": "5 µM", "experimental": "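Natural plant-compound library (480 compounds, ST catalogue IDs) screened on HEK293 cells stably expressing WT BDD-FVIII-Gaussia luciferase fusion at 5 µM. Secreted Gluc activity in the medium is given as a Z-score relative to DMSO controls.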", "values": [
      {"smiles": "COc1cc(=O)n(C)c2c(OCC(O)C(C)(C)O)cccc12", "note": "(configuration not stated)", "secreted FVIII-Gluc luciferase Z-score": -1.05},
      {"smiles": "COc1ccc2c(C)cc(=O)oc2c1", "secreted FVIII-Gluc luciferase Z-score": 0.626},
      {"smiles": "C=CC(C)(O)CCCC(C)CCCC(C)CCCC(C)C", "note": "(configuration not stated)", "secreted FVIII-Gluc luciferase Z-score": 0.179},
      {"smiles": "CC/C=C\\C/C=C\\C/C=C\\CCCCCCCC(=O)O", "secreted FVIII-Gluc luciferase Z-score": 0.636},
      {"smiles": "N[C@@H](Cc1c[nH]c2ccc(O)cc12)C(=O)O", "secreted FVIII-Gluc luciferase Z-score": 0.43},
      {"smiles": "COc1cc2ccc(=O)oc2cc1O", "secreted FVIII-Gluc luciferase Z-score": 0.0462},
      {"smiles": "O=c1c(O)c(-c2ccccc2)oc2cc(O)cc(O)c12", "secreted FVIII-Gluc luciferase Z-score": 0.586},
      {"smiles": "CCC12CCCN3CCc4c(n(c5ccccc45)C(O)(C(=O)OC)C1)C32", "note": "(configuration not stated)", "secreted FVIII-Gluc luciferase Z-score": 0.301},
      {"smiles": "Nc1ncnc2c1ncn2[C@H]1C[C@H](O)[C@@H](COP(=O)(O)O)O1", "secreted FVIII-Gluc luciferase Z-score": 0.376},
      {"smiles": "C[C@H]1[C@H]2CC[C@H]3[C@@H]4CC=C5C[C@@H](N(C)C)CC[C@]5(C)[C@H]4CC[C@]23CN1C", "secreted FVIII-Gluc luciferase Z-score": 0.23},
      {"smiles": "Cc1cc2ccc(=O)oc2cc1OC[C@@H](O)C(C)(C)O", "secreted FVIII-Gluc luciferase Z-score": -0.00524},
      {"smiles": "COC(=O)C1(O)CC(O)C(NC(C)=O)C(C(O)C(O)CO)O1", "note": "(configuration not stated)", "secreted FVIII-Gluc luciferase Z-score": 0.68},
      {"smiles": "C=C1C(=O)OC2C[C@@]3(C)CCCC(=C)[C@@H]3CC12", "note": "(some centres not stated)", "secreted FVIII-Gluc luciferase Z-score": -0.82},
      {"smiles": "O=c1ccn(C2OC(COP(=O)(O)O)C(O)C2O)c(=O)[nH]1", "note": "(configuration not stated)", "secreted FVIII-Gluc luciferase Z-score": 0.638},
      {"smiles": "O=C1C[C@@H](c2ccccc2)Oc2cc(O)cc(O)c21", "secreted FVIII-Gluc luciferase Z-score": 0.733},
      {"smiles": "O=c1cc(-c2ccc(O)c(O)c2)oc2cccc(O)c12", "secreted FVIII-Gluc luciferase Z-score": -0.512},
      {"smiles": "COc1cc(/C=C/C(=O)CC(=O)/C=C/c2ccc(O)c(OC)c2)ccc1O", "secreted FVIII-Gluc luciferase Z-score": 0.567},
      {"smiles": "COc1cc2c(cc1OC)-c1c(OC)c(OC)cc3ccnc(c13)C2=O", "secreted FVIII-Gluc luciferase Z-score": -0.583},
      {"smiles": "CC1(C)[C@@H](O)CC[C@]2(C)[C@H]3C(=O)C=C4[C@@H]5C[C@@](C)(C(=O)O)CC[C@]5(C)CC[C@@]4(C)[C@]3(C)CC[C@@H]12", "secreted FVIII-Gluc luciferase Z-score": 0.00884},
      {"smiles": "COC(=O)C[C@](O)(CCCC(C)(C)O)C(=O)O[C@@H]1C(OC)=C[C@]23CCCN2CCc2cc4c(cc2[C@H]13)OCO4", "secreted FVIII-Gluc luciferase Z-score": -4.72},
      {"smiles": "COC(=O)CC[C@@H](C)[C@H]1CC[C@H]2[C@@H]3CC[C@@H]4C[C@H](O)CC[C@]4(C)[C@H]3C[C@H](O)[C@]12C", "secreted FVIII-Gluc luciferase Z-score": 0.392},
      {"smiles": "COc1ccc2c(c1OC)C(Cc1ccccc1)N1CCc3cc4c(cc3C1=C2)OCO4", "note": "(configuration not stated)", "secreted FVIII-Gluc luciferase Z-score": 0.115}
    ]}
  ]
}
